Measurements published in PubChem BioAssay (Tox21).
Results filed as inconclusive are left out. The source made the active and inactive calls. Unless noted, the call rests on the fitted dose curve; in most records, active means well fitted curve in the direction sought with a large enough effect in the repeat runs; inconclusive means weak or mixed curves; inactive means no such curve, though single readings can be large; an effect the other way counts as inactive or inconclusive.

Assays:
[1] = qHTS assay for small molecule agonists of the p53 signaling pathway - cell viability (AID 651633; calls by dose curve;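 further: p53RE-bla HCT reporter cells with a stable beta-lactamase p53 reporter; nearly all actives have a fitted effect of over 30% in size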)
Procedure, shortened: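 p53RE-bla cells were treated with compound for 16 hours at 37 C. Cytotoxicity was then measured as CellTiter-Glo luminescence after 30 min at room temperature.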

[2] = qHTS assay for small molecule disruptors of the mitochondrial membrane potential (AID 720635); further: potency means the concentration at half of the fitted maximal effect
Procedure, shortened: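 HepG2 cells exposed to compound 1 hr at 37C, then Mito-MPS dye 30 min. Ratio read of aggregate (540/590 nm) versus monomer (490/535 nm) fluorescence.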

[3] = qHTS assay to test for compound auto fluorescence at 535 nm (green) in HepG2 cells (AID 720675)
[4] = qHTS assay to test for compound auto fluorescence at 460 nm (blue) in HEK293 cells (AID 720678)
Procedure, shortened: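 HEK293, 2,000 cells/well, 10% dialyzed FBS; attach 4-5 hr 37C; pin compound or DMSO; o/n 37C/5% CO2; fluorescence 405/460 nm; triamterene-equivalent units.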

[5] = qHTS assay to test for compound auto fluorescence at 590 nm (red) in HEK293 cells (AID 720679)
Procedure, shortened: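 Intensity at 540nm excitation and 590nm emission is reported as Rose Bengal sodium-equivalent autofluorescence. Measurements followed overnight exposure (37C, 5% CO2) of HEK293 cells, 2,000 per well, to 23 nL compound.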

[6] = qHTS assay to test for compound auto fluorescence at 535 nm (green) in HEK293 cells (AID 720680)
[7] = qHTS assay to test for compound auto fluorescence at 460 nm (blue) in HEK293 cell free culture (AID 720681)
Procedure, shortened: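 Compounds were added to cell-free DMEM with 10% FBS and fluorescence read directly. The blue channel used 405 nm excitation and 460 nm emission, with triamterene as the reference fluorophore.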

[8] = qHTS assay to test for compound auto fluorescence at 590 nm (red) in HEK293 cell free culture (AID 720683)
Procedure, shortened: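 Cell-free wells of DMEM with 10% FBS received compound, and intrinsic fluorescence was read at excitation/emission 540/590 nm. Values expressed as equivalence to Rose Bengal sodium.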

[9] = qHTS assay to test for compound auto fluorescence at 590 nm (red) in HepG2 cell free culture (AID 720684)
Procedure, shortened: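 Auto fluorescence equivalency versus Rose Bengal sodium, red channel Ex/Em 540/590 nm; compounds in cell-free MEM/10% FBS; DMSO vehicle control.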

[10] = qHTS assay to test for compound auto fluorescence at 460 nm (blue) in HepG2 cell free culture (AID 720685)
Procedure, shortened: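 Cell-free plates of MEM plus 10% FBS received 23 nL compound or DMSO vehicle; blue-channel (405/460 nm) intensity scored against triamterene as reference fluorophore.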

[11] = qHTS assay to test for compound auto fluorescence at 535 nm (green) in HepG2 cell free culture (AID 720686)
[12] = qHTS assay to test for compound auto fluorescence at 460 nm (blue) in HepG2 cells (AID 720687)
Procedure, shortened: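 HepG2 cells in MEM with 10% FBS, attached overnight at 37 C, were exposed to compound or DMSO for 1 hr at 37 C, 5% CO2. Blue fluorescence was read at 405/460 nm, with triamterene as reference fluorophore.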

[13] = target: Glucocorticoid receptor (Homo sapiens) (UniProt P04150); test: qHTS assay to identify small molecule agonists of the glucocorticoid receptor (GR) signaling pathway (AID 720691; active means well fitted activation curve with a large enough effect in the signal ratio in the repeat runs, not every such curve was filed as active; the % refers to the signal ratio); conditions: GR-bla HeLa, beta-lactamase reporter ratio, 18 h; activation: at 62.4 µM (top of the series) unless noted
Procedure, shortened: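 Compounds in DMSO, alongside positive controls, were added to GR-bla HeLa reporter cells and incubated 18 h at 37 C; GRE-driven beta-lactamase was detected by fluorescence after 2 h with FRET substrate at room temperature.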

[14] = target: Glucocorticoid receptor (Homo sapiens) (UniProt P04150); test: qHTS assay to identify small molecule antagonists of the glucocorticoid receptor (GR) signaling pathway (AID 720692; active means well fitted inhibition curve with a large enough effect in the signal ratio in the repeat runs, not every such curve was filed as active; the % refers to the signal ratio)
Procedure, shortened: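 In a 1536-well cell format, compounds were added 4 h after seeding GR-bla HeLa cells, together with dexamethasone at 5 nM final; reporter activity was measured by FRET-substrate fluorescence following 18 h at 37 C.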

[15] = qHTS assay for small molecules that induce genotoxicity in human embryonic kidney cells expressing luciferase-tagged ATAD5 - cell viability (AID 651634; calls by dose curve; further: nearly all actives have a fitted effect of over 25% in size)
Procedure, shortened: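 Here HEK293T cells with the ATAD5 luciferase reporter are incubated with test compounds for 15.5 hr, and cytotoxicity is then gauged by measuring protease activity in live cells using fluorescence.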

[16] = qHTS assay for small molecule disruptors of the mitochondrial membrane potential - cell viability (AID 720634; calls by dose curve;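 further: human HepG2 liver cancer cells; nearly all actives have a fitted effect of over 20% in size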)
Procedure, shortened: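 Viability of HepG2 cells is scored from ATP content by luminescence; cells are exposed to compound for 1 hr at 37 C and 5% CO2, then dosed with m-MPI dye before the CellTiter-Glo reagent.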

[17] = qHTS assay to test for compound auto fluorescence at 590 nm (red) in HepG2 cells (AID 720674)
Procedure, shortened: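 HepG2 cells, 2,000 per well in MEM with 10% FBS, attached overnight at 37 C, then got 23 nL compound or DMSO. After 1 hr at 37 C, 5% CO2, red fluorescence was read at 540/590 nm against Rose Bengal sodium as reference.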

[18] = qHTS assay to test for compound auto fluorescence at 535 nm (green) in HEK293 cell free culture (AID 720682)
Procedure, shortened: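 DMEM + 10% FBS, cell-free; cpd or DMSO pinned in; Ex485/Em535 read; output as fluorescein-equivalent signal.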

[19] = qHTS assay for small molecules that induce genotoxicity in human embryonic kidney cells expressing luciferase-tagged ATAD5 (AID 651632); further: nearly all actives have a fitted effect of over 15% in size
Procedure, shortened: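 DMSO vehicle served as the control. HEK293T reporter cells, 16 hr at 37C, then 30 min Amplite at room temperature; ATAD5 induction is measured as luciferase activity.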
On the % scale 0 is the no-effect control and ±100 the full control effect.

Glucocorticoid receptor (Homo sapiens), sequence (P04150 whole entry, looked up): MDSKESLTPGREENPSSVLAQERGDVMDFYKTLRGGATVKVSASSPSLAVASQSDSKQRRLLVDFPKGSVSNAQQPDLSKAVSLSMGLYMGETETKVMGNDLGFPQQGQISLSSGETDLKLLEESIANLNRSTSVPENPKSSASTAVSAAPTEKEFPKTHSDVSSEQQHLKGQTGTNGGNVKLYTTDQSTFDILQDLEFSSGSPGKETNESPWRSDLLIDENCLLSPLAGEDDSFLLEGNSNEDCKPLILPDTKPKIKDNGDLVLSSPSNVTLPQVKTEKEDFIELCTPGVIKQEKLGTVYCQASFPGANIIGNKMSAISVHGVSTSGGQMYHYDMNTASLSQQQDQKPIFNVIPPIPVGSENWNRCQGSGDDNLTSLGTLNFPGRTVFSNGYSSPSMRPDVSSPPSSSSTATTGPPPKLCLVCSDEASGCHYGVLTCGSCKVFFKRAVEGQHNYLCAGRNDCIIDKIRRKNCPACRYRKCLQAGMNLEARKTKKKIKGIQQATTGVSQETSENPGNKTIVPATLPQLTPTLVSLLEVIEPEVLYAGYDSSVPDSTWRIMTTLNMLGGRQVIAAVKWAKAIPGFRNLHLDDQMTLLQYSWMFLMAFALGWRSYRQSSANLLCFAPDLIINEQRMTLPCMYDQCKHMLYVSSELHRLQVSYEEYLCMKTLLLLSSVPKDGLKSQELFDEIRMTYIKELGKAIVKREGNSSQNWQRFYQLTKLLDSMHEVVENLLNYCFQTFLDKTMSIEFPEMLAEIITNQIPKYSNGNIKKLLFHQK

CC(C)Nc1ccc(NC(C)C)c2c1C(=O)c1ccccc1C2=O
active: Potency [2] 11.3 µM
inactive: Potency [1] | Potency [3] | outcome [4] | Potency [5] | outcome [6] | outcome [7] | Potency [8] | Potency [9] | outcome [10] | Potency [11] | outcome [12] | Potency [13] | Potency [14]

CC(CC=O)c1ccccc1 (stereo not given)
active: Potency [2] 54.5 µM
inactive: Potency [1] | Potency [15] | Potency [16] | Potency [17] | Potency [3] | outcome [4] | outcome [6] | outcome [7] | outcome [18] | Potency [8] | Potency [9] | outcome [10] | Potency [11] | outcome [12]

CCn1cc(C(=O)O)c(=O)c2cnc(N3CCNCC3)nc21
inactive: Potency [1] | Potency [15] | Potency [16] | Potency [2] | fluorescence, relative to Rose Bengal [17] 0.305% [at 18.6 µM] | fluorescence, % of fluorescein control [3] -0.0874% [at 18.6 µM] | fluorescence, % of triamterene [4] -0.0251% [at 18.6 µM] | fluorescence, % of fluorescent control [5] -0.324% [at 18.6 µM] | fluorescence, % of fluorescein [6] 0.0376% [at 18.6 µM] | fluorescence, % of fluorescent control [7] 6.27% [at 18.6 µM] | activity change [18] 0.0637% [at 18.6 µM] | fluorescence, % of fluorescent control [8] -0.371% [at 18.6 µM] | fluorescence, % of Rose Bengal [9] -0.185% [at 18.6 µM] | fluorescence, % of fluorescent control [10] 0.0041% [at 18.6 µM] | fluorescence, % of fluorescein control [11] 0.152% [at 18.6 µM] | fluorescence, % of fluorescent control [12] -0.128% [at 18.6 µM]

COc1ccc(C)cc1[N+](=O)[O-]
inactive: Potency [1] | Potency [15] | Potency [16] | Potency [17] | Potency [3] | outcome [4] | Potency [5] | outcome [6] | outcome [7] | outcome [18] | Potency [8] | Potency [9] | outcome [10] | Potency [11] | outcome [12] | Potency [13]

C=CC1CC2C=CC1C2 (stereo not given)
inactive: Potency [15] | Potency [16] | Potency [17] | Potency [3] | outcome [4] | Potency [5] | outcome [6] | outcome [7] | Potency [8] | Potency [9] | outcome [10] | Potency [11] | outcome [12] | Potency [13]

NC(N)=NCCC[C@H](N)C(=O)O
inactive: Potency [1] | Potency [15] | Potency [16] | Potency [3] | outcome [4] | Potency [5] | outcome [6] | outcome [7] | outcome [18] | Potency [8] | Potency [9] | outcome [10] | Potency [11] | outcome [12] | Potency [13] | Potency [14]

COc1cc(Cl)ccc1Oc1ccc(Cl)cc1Cl
inactive: Potency [15] | Potency [3] | outcome [4] | Potency [5] | outcome [6] | outcome [7] | outcome [18] | Potency [8] | Potency [9] | outcome [10] | Potency [11] | Potency [13]

CCOC(=O)NCCOc1ccc(Oc2ccccc2)cc1
inactive: Potency [1] | Potency [15] | Potency [17] | Potency [3] | outcome [4] | Potency [5] | outcome [6] | outcome [7] | outcome [18] | Potency [8] | Potency [9] | outcome [10] | Potency [11]

CCN(CC)CCOC(=O)C(c1ccccc1)C1CCCCC1 (stereo not given)
inactive: Potency [1] | Potency [15] | Potency [16] | Potency [17] | Potency [3] | outcome [4] | outcome [6] | outcome [7] | outcome [18] | Potency [8] | Potency [9] | outcome [10] | Potency [11] | outcome [12] | Potency [13] | Potency [14]

C=CCOC(=O)CCC1CCCCC1
inactive: Potency [15] | Potency [16] | Potency [2] | Potency [17] | Potency [3] | outcome [4] | Potency [5] | outcome [6] | outcome [7] | outcome [18] | Potency [9] | outcome [10] | Potency [11] | outcome [12] | Potency [13] | Potency [14]

O=C(O)c1ccc(-n2nc(-c3ccccc3O)nc2-c2ccccc2O)cc1
inactive: Potency [19] | Potency [16] | Potency [17] | Potency [3] | outcome [4] | Potency [5] | outcome [6] | outcome [7] | Potency [9] | outcome [10] | Potency [11] | outcome [12]
